# Results from publication PMC7862700, “An all-to-all approach to the identification of sequence-specific readers for epigenetic DNA modifications on cytosine”.
# How the values were obtained:
# Experiment in all cases: DAPPL (digital affinity profiling via proximity ligation, sequencing); 10 mM Tris-HCl pH 7.5, 50 mM NaCl, 1 mM DTT, 4% glycerol, room temperature, 30 min; GST-TFs on glutathione beads, 16-mer random dsDNA library, 0.1% formaldehyde crosslink after washing; high values mean tight binding
# FEV = target: T1, FEV (Homo sapiens, UniProt Q99581 1-238); settings: protein: recombinant; tags: N-terminal GST; dsDNA, one strand shown
# T1 sequence: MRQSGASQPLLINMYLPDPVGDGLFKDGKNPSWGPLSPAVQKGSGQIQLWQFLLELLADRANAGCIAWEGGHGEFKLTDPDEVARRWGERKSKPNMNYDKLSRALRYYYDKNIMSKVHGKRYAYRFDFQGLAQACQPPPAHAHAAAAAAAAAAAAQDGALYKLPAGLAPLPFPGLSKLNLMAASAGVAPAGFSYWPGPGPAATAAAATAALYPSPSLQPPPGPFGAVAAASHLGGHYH
# In short: (§1)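 Pools were built from human transcription factors expressed in yeast as GST fusions, captured on glutathione beads and DNA-barcoded, along with a tag-only sample. Incubation with 200 nmole of a 16-mer random double-stranded DNA library lasted 30 min at room temperature in Tris/NaCl/DTT/glycerol buffer, and was followed by washing, 0.1% formaldehyde crosslinking, proximity ligation, PCR amplification and Illumina NextSeq500 sequencing. Binding signal is the quotient of each hexamer's read frequency for a factor and its frequency for the tag-only sample.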
# ETV5 = ETV5 (Homo sapiens, UniProt P41161 1-510); settings: protein: recombinant; tags: N-terminal GST; dsDNA, one strand shown
# Chain of ETV5 (P41161 whole entry): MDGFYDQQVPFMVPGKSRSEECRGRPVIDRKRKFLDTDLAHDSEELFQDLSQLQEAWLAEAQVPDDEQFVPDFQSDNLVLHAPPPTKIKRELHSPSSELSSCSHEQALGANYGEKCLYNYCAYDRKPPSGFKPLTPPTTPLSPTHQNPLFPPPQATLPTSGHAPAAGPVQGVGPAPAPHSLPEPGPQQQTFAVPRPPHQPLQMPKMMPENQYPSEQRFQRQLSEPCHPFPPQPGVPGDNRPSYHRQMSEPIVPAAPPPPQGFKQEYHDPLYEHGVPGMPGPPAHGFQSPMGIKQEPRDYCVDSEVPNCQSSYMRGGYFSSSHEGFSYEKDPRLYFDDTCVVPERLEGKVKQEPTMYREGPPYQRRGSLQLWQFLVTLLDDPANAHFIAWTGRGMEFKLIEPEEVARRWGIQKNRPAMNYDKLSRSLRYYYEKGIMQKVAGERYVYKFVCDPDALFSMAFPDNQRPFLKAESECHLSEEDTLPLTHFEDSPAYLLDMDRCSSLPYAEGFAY
# In short: as §1
# HSF1 = HSF1 (Homo sapiens, UniProt Q00613 1-529); settings: protein: recombinant; tags: N-terminal GST; chain copies: 3; dsDNA, one strand shown
# Chain of HSF1 (Q00613 whole entry): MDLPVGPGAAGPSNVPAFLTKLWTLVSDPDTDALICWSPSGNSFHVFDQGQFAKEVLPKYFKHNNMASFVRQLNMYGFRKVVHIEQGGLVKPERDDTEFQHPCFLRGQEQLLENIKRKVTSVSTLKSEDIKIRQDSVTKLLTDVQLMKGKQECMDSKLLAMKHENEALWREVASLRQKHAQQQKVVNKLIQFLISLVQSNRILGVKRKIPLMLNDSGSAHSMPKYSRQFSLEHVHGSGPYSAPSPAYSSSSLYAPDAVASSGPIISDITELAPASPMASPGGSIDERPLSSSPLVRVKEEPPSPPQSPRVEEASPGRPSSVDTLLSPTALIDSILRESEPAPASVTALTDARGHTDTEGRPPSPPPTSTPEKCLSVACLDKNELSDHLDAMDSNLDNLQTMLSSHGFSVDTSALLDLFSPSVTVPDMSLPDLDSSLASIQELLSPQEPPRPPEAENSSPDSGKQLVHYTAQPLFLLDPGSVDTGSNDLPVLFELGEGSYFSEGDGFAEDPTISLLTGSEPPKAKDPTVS
# In short: as §1
# SPIC = target: T2, SPIC (Homo sapiens, UniProt Q8N5J4 1-248); settings: protein: recombinant; tags: N-terminal GST; dsDNA, one strand shown
# T2 sequence: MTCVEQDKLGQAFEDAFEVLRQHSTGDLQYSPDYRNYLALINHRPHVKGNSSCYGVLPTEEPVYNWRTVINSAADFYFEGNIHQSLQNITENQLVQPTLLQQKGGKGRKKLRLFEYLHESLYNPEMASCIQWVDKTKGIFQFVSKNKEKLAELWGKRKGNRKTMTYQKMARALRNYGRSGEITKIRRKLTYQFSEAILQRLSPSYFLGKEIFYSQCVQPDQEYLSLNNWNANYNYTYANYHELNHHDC
# In short: as §1
# ELF4 = ELF4 (Homo sapiens, UniProt Q99607 1-663); settings: protein: recombinant; tags: N-terminal GST; dsDNA, one strand shown
# Chain of ELF4 (Q99607 whole entry): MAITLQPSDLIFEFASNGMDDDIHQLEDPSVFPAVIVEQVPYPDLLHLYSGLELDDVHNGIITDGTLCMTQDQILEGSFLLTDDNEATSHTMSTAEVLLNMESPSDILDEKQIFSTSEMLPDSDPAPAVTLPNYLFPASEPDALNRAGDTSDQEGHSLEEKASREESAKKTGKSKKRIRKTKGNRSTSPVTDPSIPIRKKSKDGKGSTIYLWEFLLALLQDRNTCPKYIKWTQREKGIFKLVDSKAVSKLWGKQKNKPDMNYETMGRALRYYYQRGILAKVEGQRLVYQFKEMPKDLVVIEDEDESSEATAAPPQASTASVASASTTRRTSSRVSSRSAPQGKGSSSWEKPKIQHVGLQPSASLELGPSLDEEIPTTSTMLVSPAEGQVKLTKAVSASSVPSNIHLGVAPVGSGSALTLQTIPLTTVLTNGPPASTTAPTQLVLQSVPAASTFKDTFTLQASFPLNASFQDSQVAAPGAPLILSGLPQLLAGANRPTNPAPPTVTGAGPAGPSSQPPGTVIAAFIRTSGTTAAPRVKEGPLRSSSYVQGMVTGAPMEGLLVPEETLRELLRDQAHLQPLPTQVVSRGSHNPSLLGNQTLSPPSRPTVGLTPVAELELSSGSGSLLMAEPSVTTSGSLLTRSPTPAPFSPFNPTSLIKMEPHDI
# In short: as §1
# ELK4 = target: T3, ELK4 (Homo sapiens, UniProt P28324-2 1-405); settings: protein: recombinant; tags: N-terminal GST; dsDNA, one strand shown
# T3 sequence: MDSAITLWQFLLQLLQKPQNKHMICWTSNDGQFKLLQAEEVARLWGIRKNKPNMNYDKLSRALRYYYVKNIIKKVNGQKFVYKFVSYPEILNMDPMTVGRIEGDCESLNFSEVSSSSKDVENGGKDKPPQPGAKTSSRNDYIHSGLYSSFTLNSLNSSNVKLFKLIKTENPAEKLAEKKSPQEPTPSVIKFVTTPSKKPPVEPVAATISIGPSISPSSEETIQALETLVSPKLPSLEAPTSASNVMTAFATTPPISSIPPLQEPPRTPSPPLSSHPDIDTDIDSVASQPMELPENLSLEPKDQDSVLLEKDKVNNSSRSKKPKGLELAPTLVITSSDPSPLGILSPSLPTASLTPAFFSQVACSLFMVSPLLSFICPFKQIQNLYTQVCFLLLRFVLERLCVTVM
# In short: as §1
# ETV2 = target: T4, ETV2 (Homo sapiens, UniProt O00321 1-342); settings: protein: recombinant; tags: N-terminal GST; dsDNA, one strand shown
# T4 sequence: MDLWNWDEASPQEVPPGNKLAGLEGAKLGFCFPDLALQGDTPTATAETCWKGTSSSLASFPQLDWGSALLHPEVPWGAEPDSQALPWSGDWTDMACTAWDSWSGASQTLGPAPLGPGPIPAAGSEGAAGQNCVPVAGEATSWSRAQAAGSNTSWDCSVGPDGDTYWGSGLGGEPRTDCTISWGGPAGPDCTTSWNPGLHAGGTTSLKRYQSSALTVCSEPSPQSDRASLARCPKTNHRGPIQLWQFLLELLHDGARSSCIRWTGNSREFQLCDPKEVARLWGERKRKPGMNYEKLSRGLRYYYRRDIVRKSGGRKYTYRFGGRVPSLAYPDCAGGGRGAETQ
# In short: as §1
# ELF3 = target: T5, ELF3 (Homo sapiens, UniProt P78545 1-371); settings: protein: recombinant; tags: N-terminal GST; dsDNA, one strand shown
# T5 sequence: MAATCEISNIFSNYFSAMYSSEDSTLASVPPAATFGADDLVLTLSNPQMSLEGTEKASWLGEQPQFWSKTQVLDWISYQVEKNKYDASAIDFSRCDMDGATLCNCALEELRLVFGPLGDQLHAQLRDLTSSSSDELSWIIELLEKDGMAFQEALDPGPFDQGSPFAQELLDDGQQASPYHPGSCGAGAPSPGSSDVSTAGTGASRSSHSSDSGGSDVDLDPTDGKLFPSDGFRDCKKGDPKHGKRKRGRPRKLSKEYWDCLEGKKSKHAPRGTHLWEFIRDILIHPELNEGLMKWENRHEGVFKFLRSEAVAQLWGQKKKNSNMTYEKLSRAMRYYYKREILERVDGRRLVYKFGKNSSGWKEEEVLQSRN
# In short: as §1
# CRX = CRX (Homo sapiens, UniProt O43186 1-299); settings: protein: recombinant; tags: N-terminal GST; dsDNA, one strand shown
# Chain of CRX (O43186 whole entry): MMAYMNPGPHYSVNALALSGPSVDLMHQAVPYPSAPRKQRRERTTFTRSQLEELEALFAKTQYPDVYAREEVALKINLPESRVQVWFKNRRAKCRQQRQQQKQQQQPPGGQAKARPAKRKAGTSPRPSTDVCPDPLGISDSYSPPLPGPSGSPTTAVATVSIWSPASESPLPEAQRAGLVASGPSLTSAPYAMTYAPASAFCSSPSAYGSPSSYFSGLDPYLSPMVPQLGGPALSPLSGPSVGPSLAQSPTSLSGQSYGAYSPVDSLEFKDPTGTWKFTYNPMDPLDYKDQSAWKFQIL
# In short: as §1
# ETV1 = ETV1 (Homo sapiens, UniProt P50549 1-477); settings: protein: recombinant; tags: N-terminal GST; dsDNA, one strand shown
# Chain of ETV1 (P50549 whole entry): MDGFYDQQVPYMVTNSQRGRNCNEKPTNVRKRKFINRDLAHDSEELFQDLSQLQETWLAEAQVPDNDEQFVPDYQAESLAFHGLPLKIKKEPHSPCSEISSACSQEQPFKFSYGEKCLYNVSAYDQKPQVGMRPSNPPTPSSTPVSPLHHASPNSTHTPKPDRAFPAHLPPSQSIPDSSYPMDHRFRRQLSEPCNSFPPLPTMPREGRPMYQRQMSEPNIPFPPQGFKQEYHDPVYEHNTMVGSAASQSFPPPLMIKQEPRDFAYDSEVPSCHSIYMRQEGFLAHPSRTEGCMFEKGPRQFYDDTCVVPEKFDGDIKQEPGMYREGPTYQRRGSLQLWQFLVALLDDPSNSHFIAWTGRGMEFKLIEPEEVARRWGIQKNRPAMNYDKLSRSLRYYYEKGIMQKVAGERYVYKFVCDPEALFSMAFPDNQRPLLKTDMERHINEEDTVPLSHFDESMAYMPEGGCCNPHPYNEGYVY
# In short: as §1
# ERF = target: T6, ERF (Homo sapiens, UniProt P50548 1-548); settings: protein: recombinant; tags: N-terminal GST; dsDNA, one strand shown
# T6 sequence: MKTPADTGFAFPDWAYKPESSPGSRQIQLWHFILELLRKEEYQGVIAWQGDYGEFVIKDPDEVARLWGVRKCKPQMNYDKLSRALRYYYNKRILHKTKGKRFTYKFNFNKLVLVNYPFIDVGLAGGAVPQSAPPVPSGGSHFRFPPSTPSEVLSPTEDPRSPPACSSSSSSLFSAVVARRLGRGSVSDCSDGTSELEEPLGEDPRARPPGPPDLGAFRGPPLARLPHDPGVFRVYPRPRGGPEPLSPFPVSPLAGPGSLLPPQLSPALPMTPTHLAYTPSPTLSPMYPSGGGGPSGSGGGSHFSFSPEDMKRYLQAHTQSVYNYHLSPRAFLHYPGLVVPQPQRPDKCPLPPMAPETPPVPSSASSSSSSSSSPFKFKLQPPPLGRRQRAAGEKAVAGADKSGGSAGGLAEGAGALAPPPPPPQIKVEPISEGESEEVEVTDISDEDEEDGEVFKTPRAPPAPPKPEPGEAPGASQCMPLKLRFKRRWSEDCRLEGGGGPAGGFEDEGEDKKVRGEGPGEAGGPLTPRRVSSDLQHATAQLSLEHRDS
# In short: as §1
# ETV3L = target: T7, ETV3L (Homo sapiens, UniProt Q6ZN32 1-361); settings: protein: recombinant; tags: N-terminal GST; dsDNA, one strand shown
# T7 sequence: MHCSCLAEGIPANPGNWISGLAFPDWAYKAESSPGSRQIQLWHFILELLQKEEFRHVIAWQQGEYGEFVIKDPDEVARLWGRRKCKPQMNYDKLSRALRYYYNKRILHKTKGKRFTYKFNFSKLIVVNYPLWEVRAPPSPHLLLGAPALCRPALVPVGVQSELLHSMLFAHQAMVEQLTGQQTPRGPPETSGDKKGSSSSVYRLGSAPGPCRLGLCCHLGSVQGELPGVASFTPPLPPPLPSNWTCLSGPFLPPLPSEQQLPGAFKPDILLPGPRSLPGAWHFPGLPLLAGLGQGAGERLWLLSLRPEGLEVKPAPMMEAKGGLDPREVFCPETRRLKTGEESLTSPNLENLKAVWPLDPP
# In short: as §1
# ETS2 = target: T8, ETS2 (Homo sapiens, UniProt P15036 1-469); settings: protein: recombinant; tags: N-terminal GST; dsDNA, one strand shown
# T8 sequence: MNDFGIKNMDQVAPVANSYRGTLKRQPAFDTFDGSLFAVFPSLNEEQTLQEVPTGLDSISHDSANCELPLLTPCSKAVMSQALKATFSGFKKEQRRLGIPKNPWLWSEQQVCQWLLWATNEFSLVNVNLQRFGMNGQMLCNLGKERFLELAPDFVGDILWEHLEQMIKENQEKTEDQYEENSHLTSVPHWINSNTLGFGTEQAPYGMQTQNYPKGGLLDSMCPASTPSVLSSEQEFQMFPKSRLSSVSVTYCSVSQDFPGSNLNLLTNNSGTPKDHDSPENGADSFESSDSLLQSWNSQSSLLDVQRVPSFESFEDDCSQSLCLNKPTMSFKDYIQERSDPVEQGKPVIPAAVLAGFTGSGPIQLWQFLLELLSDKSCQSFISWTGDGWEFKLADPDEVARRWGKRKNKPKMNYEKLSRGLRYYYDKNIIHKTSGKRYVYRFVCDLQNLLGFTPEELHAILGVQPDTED
# In short: as §1
# SPDEF = target: T9, SPDEF (Homo sapiens, UniProt O95238 1-335); settings: protein: recombinant; tags: N-terminal GST; dsDNA, one strand shown
# T9 sequence: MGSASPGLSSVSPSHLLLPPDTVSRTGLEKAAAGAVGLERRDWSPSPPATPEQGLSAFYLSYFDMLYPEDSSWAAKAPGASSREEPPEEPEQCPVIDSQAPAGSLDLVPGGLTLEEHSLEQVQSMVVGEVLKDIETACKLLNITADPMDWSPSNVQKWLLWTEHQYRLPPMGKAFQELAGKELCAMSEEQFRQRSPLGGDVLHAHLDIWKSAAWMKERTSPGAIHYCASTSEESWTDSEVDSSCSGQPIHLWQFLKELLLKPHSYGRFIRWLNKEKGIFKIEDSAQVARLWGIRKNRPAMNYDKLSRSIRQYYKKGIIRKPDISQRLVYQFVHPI
# In short: as §1
# ETV7 = target: T10, ETV7 (Homo sapiens, UniProt Q9Y603 1-341); settings: protein: recombinant; tags: N-terminal GST; dsDNA, one strand shown
# T10 sequence: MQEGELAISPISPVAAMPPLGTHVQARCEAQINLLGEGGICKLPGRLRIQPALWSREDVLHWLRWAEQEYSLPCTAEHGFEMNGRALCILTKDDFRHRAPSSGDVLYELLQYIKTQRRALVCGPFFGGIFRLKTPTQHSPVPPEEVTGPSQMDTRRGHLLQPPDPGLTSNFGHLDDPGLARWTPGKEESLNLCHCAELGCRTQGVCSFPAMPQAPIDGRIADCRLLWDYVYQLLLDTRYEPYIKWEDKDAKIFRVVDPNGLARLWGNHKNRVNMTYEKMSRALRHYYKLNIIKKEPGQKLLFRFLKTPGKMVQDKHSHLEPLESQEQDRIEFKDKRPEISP
# In short: as §1
# ELF5 = target: T11, ELF5 (Homo sapiens, UniProt Q9UKW6-2 1-255); settings: protein: recombinant; tags: N-terminal GST; dsDNA, one strand shown
# T11 sequence: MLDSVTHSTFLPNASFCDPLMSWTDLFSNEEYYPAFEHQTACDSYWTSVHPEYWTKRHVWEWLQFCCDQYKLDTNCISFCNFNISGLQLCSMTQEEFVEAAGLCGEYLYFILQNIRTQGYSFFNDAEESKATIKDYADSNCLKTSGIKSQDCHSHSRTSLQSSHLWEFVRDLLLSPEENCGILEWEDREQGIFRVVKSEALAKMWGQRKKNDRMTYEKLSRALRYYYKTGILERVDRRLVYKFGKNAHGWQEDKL
# In short: as §1
# ETV3 = target: T12, ETV3 (Homo sapiens, UniProt P41162-2 1-143); settings: protein: recombinant; tags: N-terminal GST; dsDNA, one strand shown
# T12 sequence: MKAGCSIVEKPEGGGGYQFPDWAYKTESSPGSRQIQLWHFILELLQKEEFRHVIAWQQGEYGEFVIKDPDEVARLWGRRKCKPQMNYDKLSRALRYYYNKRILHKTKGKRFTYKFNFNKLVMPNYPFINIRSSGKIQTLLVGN
# In short: as §1
# ETV6 = ETV6 (Homo sapiens, UniProt P41212 1-452); settings: protein: recombinant; tags: N-terminal GST; dsDNA, one strand shown
# Chain of ETV6 (P41212 whole entry): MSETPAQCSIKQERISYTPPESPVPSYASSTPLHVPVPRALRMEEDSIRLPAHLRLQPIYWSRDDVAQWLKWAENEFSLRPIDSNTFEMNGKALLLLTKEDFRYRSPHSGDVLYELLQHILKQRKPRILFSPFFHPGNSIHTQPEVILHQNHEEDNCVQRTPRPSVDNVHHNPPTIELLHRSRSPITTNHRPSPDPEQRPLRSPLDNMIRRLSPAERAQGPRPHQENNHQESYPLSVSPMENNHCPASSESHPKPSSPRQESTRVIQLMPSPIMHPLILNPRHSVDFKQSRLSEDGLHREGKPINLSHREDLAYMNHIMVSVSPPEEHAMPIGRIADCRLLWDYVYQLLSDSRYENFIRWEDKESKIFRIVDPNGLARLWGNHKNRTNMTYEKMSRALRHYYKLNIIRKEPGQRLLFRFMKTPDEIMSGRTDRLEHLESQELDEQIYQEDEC
# In short: as §1
sequence,measurement,setting,value
TACTTT,binding signal,FEV,"1.33 fold enrichment (6-mer frequency, TF over GST control)"
same,binding signal,ETV5,"1.38 fold enrichment (6-mer frequency, TF over GST control)"
same,binding signal,HSF1,"1.44 fold enrichment (6-mer frequency, TF over GST control)"
same,binding signal,SPIC,"1.26 fold enrichment (6-mer frequency, TF over GST control)"
same,binding signal,ELF4,"1.43 fold enrichment (6-mer frequency, TF over GST control)"
same,binding signal,ELK4,"1.4 fold enrichment (6-mer frequency, TF over GST control)"
same,binding signal,ETV2,"1.33 fold enrichment (6-mer frequency, TF over GST control)"
same,binding signal,ELF3,"1.73 fold enrichment (6-mer frequency, TF over GST control)"
same,binding signal,CRX,"1.71 fold enrichment (6-mer frequency, TF over GST control)"
same,binding signal,ETV1,"1.39 fold enrichment (6-mer frequency, TF over GST control)"
same,binding signal,ERF,"1.39 fold enrichment (6-mer frequency, TF over GST control)"
same,binding signal,ETV3L,"1.35 fold enrichment (6-mer frequency, TF over GST control)"
same,binding signal,ETS2,"1.32 fold enrichment (6-mer frequency, TF over GST control)"
same,binding signal,SPDEF,"1.35 fold enrichment (6-mer frequency, TF over GST control)"
same,binding signal,ETV7,"1.36 fold enrichment (6-mer frequency, TF over GST control)"
same,binding signal,ELF5,"1.34 fold enrichment (6-mer frequency, TF over GST control)"
same,binding signal,ETV3,"1.34 fold enrichment (6-mer frequency, TF over GST control)"
same,binding signal,ETV6,"1.37 fold enrichment (6-mer frequency, TF over GST control)"
